Compounds with a hit are over-represented: about 7.9% of the library has one in this group of screens.
MARV entry inh: inhibitors of Marburg virus binding or cell entry; Marburg virus pseudotyped entry inhibition, cell reporter; Potency, µM (highest dose often 37.8 µM), actives largely listed as inhibitors; hit rate 1.8% among 300,000; AID 540276; calls by dose curve; tested in HEK293 cells
Lassa entry inh: blocks Lassa virus binding to or entry into cells | Lassa virus pseudotype entry inhibition, cell reporter | hit rate 1.2% among 300,000 | Potency, µM (doses to about 37.9 µM), hits mostly inhibitors; calls by dose curve; tested in HEK293 cells; note: nearly all actives have a fitted effect of over 50% in size
FMDV inh: blocks foot and mouth disease virus | FMDV antiviral cell-based qHTS | Potency, µM (highest dose often 57.9 µM), hits mostly inhibitors | hit rate 1.2% among 410,000; calls by dose curve; tested in HEK293T cells; note: read-out not given here; nearly all actives have a fitted effect of over 45% in size
HCMV antiviral: human cytomegalovirus inhibition; AID 1259415; activity change, negative = inhibition, % at 57.5 µM; hit rate 4.5% among 410,000; HFF cells, HCMV-luciferase reporter, 72 h; hits give low values; in the data active = activity change below about -60%; inconclusive = no clear call, values can overlap the other calls; inactive = above about -39%
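After 16 h attachment at 37C, HFF cells received test compound and HCMV-luciferase (1 PFU/cell); reporter luminescence read 72 h later, data normalized against buffer-only and known inhibitor Salinomycin.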
HCV inhibitor: HCV inhibition | Potency, µM (highest dose often 41.8 µM), most hits filed as inhibitors | AID 651820 | hit rate 3.4% among 340,000 | Huh7.5.1 HCVcc-Cre infection, luciferase reporter, 44 h; active = well fitted inhibition curve with a large enough effect; inconclusive = small, poorly fitted or top-dose-only effect, or another doubt; inactive = no such curve, though single readings can be large or run the other way
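Cells seeded at 1,000/well and cultured 4 h, then compounds added followed by HCVcc-Cre virus (~0.5 moi). After 44 h further culture, luciferase substrate was added, plates held 15 min at room temperature, and luminescence read for 15 sec.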
Numbers stand for hits; n = inactive; u = inconclusive; x = no result given; + = active, no number; [ ] = remark or other dose.

SMILES	MARV entry inh	Lassa entry inh	FMDV inh	HCMV antiviral	HCV inhibitor
Oc1ccc(-c2csc(Nc3ccc4c(c3)OCO4)n2)c(O)c1	x	x	n	n	u
CN(C)c1nc(NCc2ccccc2)nc(SCC(=O)Nc2ccc(Cl)c(Cl)c2)n1	11.6µM	n	u	n	u
Oc1cc(Nc2cccnc2)cc2cccnc12	x	x	n	-97.7	x
COc1ccc(NC(=O)c2cnc3cc(C)ccn3c2=O)c(OC)c1	n	x	n	n	x
CCN(Cc1ccccc1)C(=O)COC(=O)c1cnc(C)cn1	x	x	n	n	n
O=C(NCc1cccs1)c1ccc(Cn2c(SCc3ccccc3)nc3cccnc32)cc1	x	n	n	n	x
Cc1cc(NC(=O)CSc2nc(=O)n3cc(Cl)ccc3n2)no1	n	n	n	-97.5	n
COc1cccc(NC(=O)CSc2nnc(-c3cccs3)o2)c1	u	n	n	n	x
O=C1C2=C(NC(=S)NC2c2ccc(Cl)cc2)NC(c2ccc(Cl)cc2)N1c1ccc(Cl)cc1 (stereo not drawn)	16.4µM	n	u	n	n
NC(=O)c1ccc(NC(=O)Nc2ccc3c(c2)OCO3)cc1	x	x	n	n	n
CC(C)c1cnc2c(c1SCC(=O)c1ccc(Cl)cc1)c(=O)n(C)c(=O)n2C	x	u	u	n	x
COc1ccc(Cc2c(C)nn(-c3nc(C)c(C(=O)Nc4ccc(C)cc4C)s3)c2C)cc1	n	n	n	n	x
CC1=C(C(=O)OC2CCCCCC2)C(c2ccc(Cl)cc2Cl)CC(=O)N1 (stereo not drawn)	n	n	n	n	x
Clc1ccc(SCc2cc(N3CCOCC3)nc(-c3ccccn3)n2)cc1	u	u	n	-92.0	8.91µM
COc1ccccc1-c1ccc(Nc2cccc(C(C)=O)c2)nn1	n	n	n	n	7.94µM
COc1cccc(/C=C/C(=O)OCC(=O)c2ccc3c(c2)NC(=O)CO3)c1OC	n	n	u	n	n
Nc1cc(S(=O)(=O)Nc2ccccc2Cl)ccc1N1CCCCC1	x	x	n	u	6.31µM
O=C(O)c1ccc(N/N=C/c2ccncc2)cc1	x	x	n	n	n
Cc1ccc(C(=O)SC2=NCCS2)cc1	n	n	35.5µM	n	n
CCc1ccc(NS(=O)(=O)c2[nH]ncc2C(=O)OC)cc1	u	n	n	n	x
Clc1cccc(Nc2ncnc3c2cnn3-c2ccccc2)c1	x	x	n	n	11.2µM
Clc1ccc(-n2ncc3c(NCCCn4ccnc4)ncnc32)cc1	u	u	n	n	11.2µM
N[C@@H](Cc1cc(I)c(O)c(I)c1)C(=O)O	n	n	n	n	n[8.37 µM]
COC1=C[C@H](C(=O)NCCOC(C)=O)[C@@]2(C)Cc3ccccc3[C@@H]2CC1=O	n	x	x	x	x
COc1ccc(CN(C)CC(=O)Nc2sc3c(c2C#N)CCC3)cc1OC	x	x	n	n	11.2µM
SMILES	MARV entry inh	Lassa entry inh	FMDV inh	HCMV antiviral	HCV inhibitor
Cn1nnc(NC(=S)NC(=O)c2ccc3ccccc3c2)n1	x	x	n	-67.2	x
CCc1ccc(NC(=O)c2ccc(F)c(S(=O)(=O)N(C)C3CCCCC3)c2)cc1	x	u	u	-98	x
CC(C)n1c(SCC(=O)Nc2ccc(F)cc2)nc2c(oc3ccccc32)c1=O	n	x	n	n	x
Oc1cc(NCCc2cccnc2)cc2cccnc12	x	x	u	-73.9	x
COCCNc1ccc([N+](=O)[O-])cc1C(=O)NC1CCCc2ccccc21 (stereo not drawn)	u	n	n	n	13µM
Cc1ccc2cc3cc(C(=O)N4CCN(c5ccccc5)CC4)oc3nc2c1	x	n	n	n	x
O=C(O)c1cccc(NC(=S)NC(=O)c2ccc3ccccc3c2)c1	u	0.794µM	14.1µM	n	n
CCc1ccc(NC(=O)c2ccc(F)c(S(=O)(=O)NC3CCCCCC3)c2)cc1	x	u	n	-79	x
Fc1cccc(NC(=S)NNc2ccccc2)c1	x	x	n	u	n
COC(=O)c1ccc(CSc2nnc(CS(=O)Cc3ccc(Br)cc3)n2-c2ccccc2)cc1 (stereo not drawn)	u	u	n	n	14.1µM
O=C(COc1ccccc1)Nc1nnc(SCc2cc(=O)n3cc(Cl)ccc3n2)s1	x	n	n	n	x
COc1cccc(-c2nc(CS(=O)(=O)CC(=O)NCc3cccc(Cl)c3)c(C)o2)c1	n	n	n	n	x
CCN(CC)c1ccc(NS(=O)(=O)c2ccc(-c3coc(C)n3)cc2)c(C)c1	x	u	n	n	x
Cc1nn(Cc2ccccc2)c(Cl)c1/C=N/NC(=O)c1cccnc1	n	n	n	u	n
CCc1ccc(NC(=O)c2ccc(F)c(S(=O)(=O)NCCc3ccc(OC)c(OC)c3)c2)cc1	x	u	u	-83	x
O=C(O)c1ccc(N/N=C/c2ccc3nccnc3c2)cc1	x	x	7.08µM	-78.4	n
CC(=O)CSc1ccc(-c2nc3ccccc3[nH]2)cn1	6.31µM	u	n	n	u
COc1ccc([C@H]2CC(=O)C=C(c3ccnc4ccc(Cl)cc34)C2)cc1	x	x	u	-77.8	u
CCOc1ccc(Sc2cc(C(=O)NCc3ccccc3Cl)c3ccccc3n2)cc1	x	n	n	n	x
O=C(N/N=C\c1c(O)ccc2ccccc12)c1cncc(Br)c1	u	u	n	-100.2	u
CCc1ccc(C(=O)COC(=O)c2n[nH]c3ccccc23)cc1	n	u	n	-65.2	n
Cc1cc(Nc2ccc(Cl)cc2)nc(-c2ccccc2O)n1	x	x	n	n	11µM
Cc1cc(=O)oc2c(C)c(OCC(=O)N3CCN(c4ccc(F)cc4)CC3)ccc12	u	n	n	n	u
Cc1c(C(=O)N2CCCC2)c(S(=O)(=O)N2CCCCC2)c(C)n1C	n	n	n	n	n
O=C(O)[C@@H]1CSCN1S(=O)(=O)c1cccc2nsnc12	n	x	x	x	x
SMILES	MARV entry inh	Lassa entry inh	FMDV inh	HCMV antiviral	HCV inhibitor
COc1cc2nc(SCC(=O)Nc3cccc(C)c3)n3nc(-c4ccccc4)nc3c2cc1OC	n	n	n	n	x
Cc1cccc(N2CCN(C(=O)COc3ccc4ccc(=O)oc4c3)CC2)c1C	x	x	u	u	11.2µM
Cc1ccc(CNC(=O)Cc2ccc(-n3c(=O)[nH]c4ccsc4c3=O)cc2)cc1	n	u	n	-62	n
Cc1cc(-c2ccc(NS(=O)(=O)c3ccccc3)c(C)c2)ccc1NS(=O)(=O)c1ccccc1	u	u	n	n	8.91µM
O=[N+]([O-])c1ccc(CSc2nnc(Cc3ccccc3)n2-c2ccc(F)cc2)cc1	u	u	n	u	n
O=C(NCc1ccco1)c1cc2cc3ccc(Cl)cc3nc2o1	u	17.8µM	n	n	u
COc1ccc([C@H]2CC(=O)C=C(c3cc(F)ccc3F)C2)cc1OC	x	x	31.6µM	n	11.2µM
COc1ccc(C)cc1NC(=O)C1CCCN(c2ncnc3onc(C)c23)C1 (stereo not drawn)	x	n	n	n	x
NC(Cc1cc(O)c(O)cc1O)C(=O)O (stereo not drawn)	3.97µM	u	x	x	n
N[C@@H](Cc1cc(O)c(O)cc1O)C(=O)O	3.97µM	x	x	x	x
C=C1C[C@@]23CC[C@H]4[C@@](C)(CCC[C@@]4(C)C(=O)O)[C@@H]2CC[C@]1(O)C3	n	n	x	x	x
Cc1[nH]c2ccccc2c1/C=N/Nc1nc(Nc2ccccc2)nc(N2CCOCC2)n1	0.326µM	5.8µM	n	-99.4	u
O=C1CCCC=C1[C@@H](O)COCc1ccccc1	n	x	x	x	x
COC(=O)C(NC(=O)c1ccco1)(Nc1nc(C2CC2)cs1)C(F)(F)F (stereo not drawn)	u	n	n	-66.9	n

Bioassay records as filed in PubChem.
